Assay outcomes: PubChem BioAssay, National Center for Advancing Translational Sciences (NCATS)
TDP1 cell noCPT = qHTS for Inhibitors of human tyrosyl-DNA phosphodiesterase 1 (TDP1): qHTS in cells in absence of CPT. DT40 Tdp1-/- hTDP1 cells, no CPT, ATP luminescence, 48 h. Potency, µM (highest dose often 46.2 µM), usual class: inhibitors. 420,000 compounds, 15% hits. AID 686978, 2013; also: nearly all actives have a fitted effect of over 55% in size
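Cells were dispensed at 400 per well, compounds added by pin tool, plates incubated ≥48 hr at 37 °C, then CellTiter-Glo added for 30 min at room temperature before luminescence reading. Line: DT40 Tdp1-/- complemented with hTDP1; camptothecin omitted.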
TDP1 cell CPT = growth inhibition of DT40 Tdp1-/-;hTDP1 cells with camptothecin (screen for TDP1 inhibitors); chicken DT40 Tdp1-/-;hTDP1 cells + 20 nM CPT, ATP luminescence, 48 h; 420,000 compounds, 12% hits; Potency, µM (titrated, usually from 46.2 µM), hits mostly inhibitors; also: nearly all actives have a fitted effect of over 55% in size
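Cell growth measured by CellTiter-Glo luminescence after a minimum 48 h, 37 C compound exposure with 20 nM CPT in Tdp1-knockout DT40 cells stably expressing hTDP1, seeded 400/well; qHTS titration format.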
HT1080 IDH1KD tx = kills HT-1080 cells with IDH1 knockdown; 360,000 compounds, 2% hits; HT-1080 IDH1 knockdown viability, ATP luminescence, 48 h; Potency, µM (highest dose often 46.1 µM), hits mostly cytotoxic
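Luminescent ATP read-out (CellTiter-Glo, 10 min at room temperature) after 48 h compound exposure at 37 °C gave viability of IDH1-knockdown HT-1080 cells. Activity was normalised to DMSO and cell-free wells, then fitted as concentration-response curves.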
IL-1B inflam inh = inhibitors of inflammasome signaling (IL-1 beta secretion) | activity change, % at 57.5 µM | THP-1 LPS/ATP IL-1B secretion, AlphaLISA, 16 h; hits give low values | 360,000 compounds, 4.7% hits; in the data active = activity change below about -50%; inconclusive = mostly about -30% to -49%
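THP-1 cells pretreated 1 hr with compounds (up to 57.5 uM final), then stimulated with LPS (250 ng/mL final) plus ATP (1.25 mM final); secreted IL-1B measured by AlphaLISA after 16 hr, decreased signal indicating inhibition.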
HT1080NT lethal = kills 2HG-producing HT-1080-NT fibrosarcoma cells. Potency, µM (top dose mostly 46.1 µM), actives largely listed as cytotoxic. AID 686970. 360,000 compounds, 1.6% hits. HT-1080-NT fibrosarcoma viability, CellTiter-Glo ATP luminescence, 48 h;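 also: NT is the 2HG producing partner of a matched IDH1 knockdown line; nearly all actives have a fitted effect of over 55% in size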
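750 cells/well, RPMI + 5% FBS; 2 h settle, compound pin-transfer, 48 h at 37 degrees C. CellTiter-Glo 10 min RT, luminescence. Normalized to DMSO and media-only wells.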
Hits are given with their value; – = inactive; ? = inconclusive; · = no result given; [ ] = remark or other dose. A selection: hits, their analogues and other compounds. The true share with any hit is near 19%. Unless noted, calls follow the shape of the dose curve; as a rule, active = well fitted curve in the direction sought with a large enough effect; inconclusive = small, poorly fitted or top-dose-only effect, or another doubt; inactive = no such curve, though single readings can be large; an effect the other way counts as inactive or inconclusive.

SMILES | TDP1 cell noCPT | TDP1 cell CPT | HT1080 IDH1KD tx | IL-1B inflam inh | HT1080NT lethal
N#Cc1c(-n2ncnc2-c2cccc(Cl)c2)sc2c1CCCCC2 | – | – | · | · | ·
O=[N+]([O-])c1cnc(Sc2ccncn2)c([N+](=O)[O-])c1 | 1.2µM | 1.2µM | – | ? | –
Cc1c(NS(=O)(=O)c2ccc3c(c2)OCCO3)cccc1-c1nc2cccnc2s1 | 12µM | ? | – | – | –
Cc1oc(-c2ccccc2NC(=O)c2ccsc2)nc1CN(C)CC1CC=CCC1 (stereo unspecified) | – | –[9.04 µM] | · | · | ·
COc1ccc(/C=N/NC(=O)COc2ccc(Cl)cc2Cl)cc1Cn1nc(C)cc1C | ? | ? | ? | – | ?
FC(F)(F)c1ccc(-c2cccc3c2C2CC3CCN2C(=S)NCCc2ccccc2)cc1 (stereo unspecified) | ? | ? | – | – | –
Cc1ccccc1NC(=O)c1sc2nc(N3CCOCC3)c3c(c2c1N)CC(C)(C)OC3 | ? | – | · | · | ·
COc1ccc(/C(N)=N/OC(=O)c2ccc(OC)c([N+](=O)[O-])c2)cc1OC | 12µM | ? | – | – | –
CCc1nc2ccc(C(=O)NC(C)(C)C)cn2c1N(CC)Cc1cccc(Br)c1 | 16.4µM | 18.4µM | ? | -58.0 | ?
CNc1ccc(Br)cc(C(=O)/C=C/c2cccc(OC)c2OC)c1=O | – | – | – | – | –
CC#CCC(C)[C@H](O)/C=C/[C@@H]1[C@H]2C/C(=C/CCCC(=O)O)C[C@H]2C[C@H]1O (stereo partly specified) | – | – | · | · | ·
CC[C@]1(C(=O)OC)[C@H]2C(=O)N(C)C(=O)[C@H]2[C@H]2CN(C)C(=NC3CCCCC3)N21 | – | – | – | – | –
O=C(CSc1nc2ccccc2o1)N1N=C(c2cccs2)CC1c1ccc(F)cc1 (stereo unspecified) | ? | ? | – | – | –
COc1ccccc1/C=N/Nc1cc(N(C)C)nc(N(C)C)n1 | ? | – | ? | -153 | ?
CC(O)CNc1nc(NCc2ccccc2)c2cnn(C)c2n1 (stereo unspecified) | – | – | – | – | –
CCCS(=O)(=O)NC(=O)C1(C)CCCN(C(=O)COc2ccccc2)C1 (stereo unspecified) | – | – | – | – | –
COc1cc2c(cc1OC)C(C)N(C(=O)c1cc(Cl)nc(Cl)c1)CC2 (stereo unspecified) | ? | 7.3µM | ? | – | ?
COc1ccccc1C(=O)Nc1ccc(CN2CCCCC2)cc1 | – | – | – | – | –
O=C1CSC(=Nc2cccc(Cl)c2Cl)N1Cc1cccnc1 | ? | ? | – | -52.1 | –
Cc1ccc(OCCn2c(SCCO)nc3c(N)ncnc32)cc1 | ? | ? | – | – | –
COC(=O)[C@]12CCCCC=C1N(Cc1cccc3ccccc13)C(=O)[C@H](CC(=O)NCC1CCCCC1)C2 | 18µM | ? | – | – | –
CCCn1c(NC(=O)CN2C(=O)NC3(CCCCC3)C2=O)nc2ccccc21 | 23.1µM | ? | – | – | ?
Cc1cc(C)cc(NC(=O)C2CCN(S(=O)(=O)c3ccc4c(c3)NC(=O)C(C)S4)CC2)c1 (stereo unspecified) | – | ? | – | ? | –
O=C(CCc1nc2ccccc2c(=O)[nH]1)NCc1cccc(Cl)c1 | 23µM | 21µM | ? | – | 21µM
O=C(NCc1cccnc1)C(=O)NCC1OCCN1S(=O)(=O)c1ccc(Cl)cc1 (stereo unspecified) | ? | – | – | – | –
SMILES | TDP1 cell noCPT | TDP1 cell CPT | HT1080 IDH1KD tx | IL-1B inflam inh | HT1080NT lethal
O=C(Nc1ccncc1)Nc1ccc(Cl)cc1Cl | ? | 18µM | – | · | –
Cc1ccc(-c2csc3ncnc(Oc4cccc5ccc(C)nc45)c23)cc1 | 21µM | ? | – | – | –
Cc1nc2ccc(NC(=O)CCS(=O)(=O)c3ccc(Cl)cc3)cc2s1 | 15µM | 12µM | – | – | –
COC(=O)[C@]12CCCCC=C1N(Cc1ccccc1)C(=O)[C@H](CC(=O)NCc1cccc3ccccc13)C2 | 18µM | ? | ? | – | ?
Nc1ccc(C(=O)OCC(=O)N2c3ccccc3Sc3ccccc32)cc1[N+](=O)[O-] | 7.31µM | ? | – | – | –
Cc1ccc(OCCn2c(=S)[nH]c3ccccc32)c(C(C)C)c1 | ? | 26µM | ? | – | –
CC(Oc1ccc(Cl)cc1Cl)C(=O)NCCC1=CCCCC1 (stereo unspecified) | ? | ? | – | -57 | –
